Drawing on PubChem BioAssay AID743445 (Broad Institute, 2014), this text covers inhibition for 92 molecules.

A word on the inhibition: it is the drop in the measured response relative to a control, in per cent.

Screen size: about 310,000 compounds; about 1,700 (0.55%) were called active. The sample holds actives, similar compounds and a random draw of the others, so the mix is not that of the screen. Unmarked numbers belong to inactive results. Rule as the data show it: active = inhibition above about 50%; inactive = the rest.

For the experiment, the target named is Histone-lysine N-methyltransferase NSD2 (Homo sapiens) (UniProt O96028). The experiment in a line: blockers of NSD2 lysine methylation activity – biochemical, AlphaScreen, single concentration, set 2, primary screen (AID 743445). As to conditions: NSD2 peptide methylation, 120 min, at 12.5 µM, hits give high values. For orientation: Alpha assays give light when donor and acceptor beads are brought close together.
Chain of Histone-lysine N-methyltransferase NSD2 (Homo sapiens) (O96028 whole entry, looked up): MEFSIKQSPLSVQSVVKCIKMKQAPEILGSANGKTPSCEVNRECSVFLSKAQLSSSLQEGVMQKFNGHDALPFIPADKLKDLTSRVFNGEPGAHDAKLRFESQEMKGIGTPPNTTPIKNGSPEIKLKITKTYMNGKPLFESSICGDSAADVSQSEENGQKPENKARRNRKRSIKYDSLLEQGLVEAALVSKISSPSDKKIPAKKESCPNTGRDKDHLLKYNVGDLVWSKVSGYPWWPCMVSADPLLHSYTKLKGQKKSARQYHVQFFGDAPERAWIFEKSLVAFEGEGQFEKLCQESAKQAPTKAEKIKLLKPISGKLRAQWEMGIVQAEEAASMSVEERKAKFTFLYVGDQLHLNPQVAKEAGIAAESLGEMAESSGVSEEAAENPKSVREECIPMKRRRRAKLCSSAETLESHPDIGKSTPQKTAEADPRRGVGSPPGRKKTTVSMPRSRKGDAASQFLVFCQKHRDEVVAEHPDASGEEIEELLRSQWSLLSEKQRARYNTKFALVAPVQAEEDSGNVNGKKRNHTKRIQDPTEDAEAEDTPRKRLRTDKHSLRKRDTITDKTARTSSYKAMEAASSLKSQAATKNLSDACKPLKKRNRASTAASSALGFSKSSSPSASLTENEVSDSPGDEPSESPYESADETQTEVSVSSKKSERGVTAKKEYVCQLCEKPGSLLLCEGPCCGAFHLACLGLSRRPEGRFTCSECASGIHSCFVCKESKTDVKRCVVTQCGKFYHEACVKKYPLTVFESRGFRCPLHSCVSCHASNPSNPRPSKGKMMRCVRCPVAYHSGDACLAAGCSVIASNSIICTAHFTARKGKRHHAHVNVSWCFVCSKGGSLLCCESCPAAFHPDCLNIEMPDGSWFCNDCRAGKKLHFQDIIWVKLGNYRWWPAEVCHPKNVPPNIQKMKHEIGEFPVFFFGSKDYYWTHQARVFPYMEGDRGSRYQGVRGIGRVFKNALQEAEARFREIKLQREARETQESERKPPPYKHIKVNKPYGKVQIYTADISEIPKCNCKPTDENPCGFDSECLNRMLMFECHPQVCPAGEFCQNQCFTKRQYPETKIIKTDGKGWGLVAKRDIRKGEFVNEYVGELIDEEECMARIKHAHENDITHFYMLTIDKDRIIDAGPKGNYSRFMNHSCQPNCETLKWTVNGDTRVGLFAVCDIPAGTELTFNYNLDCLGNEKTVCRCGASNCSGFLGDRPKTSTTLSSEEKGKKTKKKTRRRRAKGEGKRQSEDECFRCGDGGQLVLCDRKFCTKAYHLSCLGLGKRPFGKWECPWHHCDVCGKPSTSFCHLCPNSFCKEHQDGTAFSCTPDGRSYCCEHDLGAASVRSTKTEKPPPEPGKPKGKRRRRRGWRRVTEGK
For `Cc1sc2ncnc(SCC(=O)NC3CCS(=O)(=O)C3)c2c1C` (configuration not stated), the inhibition was -1.67%.

For `COc1ccc(OC)c(-c2csc(NC(=O)COC(=O)C3CC3)n2)c1`, the inhibition is -2.87%.

In the case of `Cc1cc(=O)[nH]c(N/N=C/c2c(C)nn(-c3ccccc3Cl)c2Cl)n1`, the inhibition was 69.3% (active).

With `NC1=CC(=O)C(=O)c2cccnc21`, the inhibition is 122% (active).

Turning to `Cc1ccc(NC(=O)c2cc(C)nn2-c2ccccc2)c(C)c1`, the inhibition is -1.54%.

Turning to `Cc1ccc(NC(=O)Cc2cccc(F)c2)c(S(=O)(=O)N2CCOCC2)c1`, the inhibition was -1.61%.

For `OC(c1ccccc1)c1nc(-c2cnc3ccccc3c2)cs1` (configuration not stated), the inhibition was 2.58%.

For `O=C(Cn1c(=O)sc2ccccc21)Nc1ccc2c(c1)OCCO2`, the inhibition was 6.04%.

As to `CCc1nc2ccc(C(=O)NCCNC(C)=O)cn2c1N(CC)Cc1cccc(Br)c1`, the inhibition is 1.25%.

Consider `CC(=O)CC(CC(=O)NC1CCCCC1)c1ccccc1` (configuration not stated), for which the inhibition was -4.05%.

On to `O=C(CN1C(=O)c2ccc([N+](=O)[O-])cc2C1=O)Nc1nnc(C2CC2)s1`, for which the inhibition was 57.6% (active).

Take `COc1cccc(-c2cc3nc(NCc4ccccc4OC)n(C)c(=O)c3s2)c1`: the inhibition is -2.63%.

In the case of `CCOc1ccc(/C=C/C(=O)OCC(=O)c2ccccc2OC)cc1OC`, the inhibition was -0.606%.

For the molecule `COCC(C)n1c(SCC(=O)NC2CCCCC2C)nc2ccccc2c1=O` (configuration not stated), the inhibition was 52.7% (active).

As to `CCOc1ccc(-n2c(SCC(=O)Nc3cc(C)c(NC(=O)c4ccccc4)cc3OC)nnc2-c2cccc(Cl)c2)cc1`, the inhibition was 1.66%.

Consider `Cc1cccc(OCC(=O)Nc2ccccc2F)c1`, for which the inhibition is 12.4%.

In the case of `COc1cccc2cc(/C(C)=N/NC(=O)c3ccco3)oc12`, the inhibition was -1.2%.

With `COc1ccc(-n2c(SCC(=O)Nc3ccc(C)c(Cl)c3)nc3ccccc3c2=O)cc1`, the inhibition was 5.51%.

As for `CCOc1ccccc1Nc1nnc(SCc2ccc(C(=O)OC)o2)s1`, the inhibition was 103% (active).

Take `Cn1ncc2c(Nc3cccc4ccccc34)ncnc21`: the inhibition is 58.9% (active).

As to `COC(=O)[C@H](Cc1ccccc1)NC(=O)Nc1ccc(S(N)(=O)=O)cc1`, the inhibition was 59.7% (active).

With `Cc1ccc(C(=O)C2CCN(CC(=O)NCCC(C)C)CC2)cc1`, the inhibition is -1.14%.

Take `CCOc1cc(/C=C/C(=O)OCC(=O)NCCN2C(=O)CSC2=O)ccc1OCC(C)C`: the inhibition was 128% (active).

On to `COc1ccc(CSc2nnc(SCC(=O)Nc3ccccc3C(F)(F)F)s2)cc1`, for which the inhibition was 0.831%.

For the molecule `CC(=O)Nc1cccc(-c2cc3nc(NCc4cccnc4)n(C)c(=O)c3s2)c1`, the inhibition was -4.37%.

With `O=C(NCC1COc2ccccc2O1)c1ccc(NC(=O)c2cc(F)ccc2F)cc1` (configuration not stated), the inhibition was -0.735%.

For the molecule `C/C(CC(=O)NC(C)(C)C)=N\NC(=O)c1ccco1`, the inhibition is -3.83%.

In the case of `COC(=O)c1nc(NC(=O)c2ccccc2)n[nH]1`, the inhibition is 64.1% (active).

As to `O=C1Nc2ccccc2OC1CC(=O)N1CCCCCCC1` (configuration not stated), the inhibition was 4.5%.

Take `O=C(NN=Cc1ccc(N2CCOCC2)cc1)c1cc2ccccc2cc1O`: the inhibition is -0.134%.

Regarding `Cc1cc(=O)[nH]c(N/N=C/c2ccc3c(c2)OCCO3)n1`, the inhibition was -3.07%.

On to `Cc1cc(C)cc(-c2nnc(SCC(=O)NC3CC3)o2)c1`, for which the inhibition is 0.103%.

On to `O=C1C=C(NS(=O)(=O)c2ccccc2)C(=O)c2ccccc21`, for which the inhibition was 16.2%.

Regarding `Nc1[nH][nH]c(=O)c1N=Nc1ccc2c(c1)OCO2`, the inhibition was 4.47%.

For the molecule `Cc1ccccc1CS(=O)(=O)Cc1ccc(C(=O)Nc2ccc(Cl)cc2)o1`, the inhibition is 1.09%.

As to `COc1ccc(CCNC(=O)CSc2nc3c([nH]2)c(=O)n(C)c(=O)n3C)cc1`, the inhibition was -8.19%.

Consider `O=C(CCCCCN1C(=O)C2C3C=CC(C3)C2C1=O)Nc1ccccc1` (configuration not stated), for which the inhibition is -10.2%.

As for `O=C(CSc1nnc(COc2ccccc2)n1-c1ccc(Cl)cc1)Nc1ccc2c(c1)OCO2`, the inhibition is -1.07%.

On to `OC[C@@H]1CN(Cc2cccs2)C[C@H](n2cnc3c(NC4CCCC4)ncnc32)O1`, for which the inhibition was -1.52%.

With `COc1ccc([C@H]2OC(=O)C[C@H]2C(=O)N2CCN(c3ccccc3F)CC2)cc1OC`, the inhibition is -1.64%.

For `Cc1nc2ccc(C(=O)N3CCN(C(=O)C(C)(C)C)CC3)cc2n1C1CCCC1`, the inhibition was -2.3%.

For the molecule `Cc1nn(-c2ccccc2)c(Cl)c1/C=C/C(=O)c1ccc(O)cc1`, the inhibition was -0.695%.

`CCC1(C)N(O)C(C)(C)C(c2ccc(OC)cc2)=[N+]1[O-]` (configuration not stated): the inhibition is -2.21%.

Turning to `CCN(CC)CCOc1ccc2c(c1)C(=NNC(=O)c1ccccn1)c1cc(OCCN(CC)CC)ccc1-2`, the inhibition is 64.6% (active).

As for `CCN(CC)S(=O)(=O)c1ccc(N2CCOCC2)c(NC(=O)C2COc3ccccc3O2)c1` (configuration not stated), the inhibition is -0.001%.

Regarding `CC(=O)NC(c1ccccc1)c1nc(-c2cccc(C(C)C)c2)cs1` (configuration not stated), the inhibition is 3.74%.

On to `Cc1[nH][nH]c(=O)c1C(c1ccc2c(c1)OCO2)c1c(C)[nH][nH]c1=O`, for which the inhibition was 84.4% (active).

Regarding `Cc1cccc(OCC(=O)NCCCNC(=O)c2ccccn2)c1`, the inhibition was 1.46%.

Consider `COc1ccc(C(=O)N2CCCCC2c2cc(C(=O)Nc3ccc(F)c(Cl)c3)no2)cc1` (configuration not stated), for which the inhibition is -0.843%.

With `COc1ccccc1/C=C1\SC(=O)N(CCC(=O)N(C)C2CCS(=O)(=O)C2)C1=O` (configuration not stated), the inhibition is 2.59%.

With `COc1ccc(OC)c(-c2csc(-c3cccs3)n2)c1`, the inhibition was 126% (active).

Consider `CN(C)S(=O)(=O)c1cccc(NC(=O)COC(=O)/C=C/c2cccs2)c1`, for which the inhibition was -17%.

Consider `CCOc1ccc(C(c2c(C)[nH][nH]c2=O)c2c(C)[nH][nH]c2=O)cc1OCC`, for which the inhibition is 10.6%.

Turning to `CCn1c2ccccc2c2cc(NC(=O)CSc3nnc(-c4ccccc4)n3-c3ccc(C)cc3)ccc21`, the inhibition is 0.529%.

`O=C1C(Cl)=C(Oc2ccccc2)C(=O)c2ccccc21`: the inhibition was 101% (active).

Turning to `COc1ccccc1N(C)S(=O)(=O)c1ccc(C(=O)N2CCC(C(N)=O)CC2)cc1`, the inhibition is -2.68%.

For `O=C(NC1CCCCC1)c1ccc(-c2ccc(Cl)cc2)o1`, the inhibition is -1.75%.

In the case of `CCC(=O)N1CCc2cc(S(=O)(=O)CCC(=O)N3CCN(c4ccccc4F)CC3)ccc21`, the inhibition was -2.83%.

For the molecule `CCNC(=O)C1(C)CCCN(C(=O)c2c(C)noc2C)C1` (configuration not stated), the inhibition is -2.53%.

On to `CCN1CCN(CCNC(=O)c2ccc3c(c2)NC(=O)/C(=C\c2cccc(Cl)c2)S3)CC1`, for which the inhibition is 2.99%.

Regarding `Cn1c(=O)c2cc(NC(=O)NCCc3cccs3)ccc2n1Cc1cccc(C(F)(F)F)c1`, the inhibition is 0.114%.

`O=C(OCC(=O)N1CCN(c2ccccc2)CC1)c1ccc([N+](=O)[O-])s1`: the inhibition is 1.02%.

In the case of `Cc1ccc(NC(=O)C(C)Sc2nc(C)cs2)cc1` (configuration not stated), the inhibition is -1.63%.

`COc1ccc(NC(=O)C2(C)Cc3c(-c4cccc(NC(C)=O)c4)ccnc3O2)cc1OC` (configuration not stated): the inhibition is 1.97%.

On to `O=C(CSc1nnc(-c2ccccc2)n1Cc1ccco1)Nc1ccccc1-c1ccccc1`, for which the inhibition was 6.7%.

In the case of `C(=N/Nc1cc(N2CCOCC2)nc(N2CCOCC2)n1)/c1ccccc1`, the inhibition was 50.1% (active).

Regarding `Cc1ccc(/C=N/NC(=O)c2cc3ccccc3cc2O)o1`, the inhibition was 50% (active).

As for `O=C(NCCC1=CCCCC1)C1CCN(S(=O)(=O)c2ccc(Cl)s2)CC1`, the inhibition is -2.83%.

Take `COc1ccc(-c2cc(NC=O)c3ncc(-c4cc(OC)c(OC)c(OC)c4)n3c2)c(OC)c1`: the inhibition is 2.63%.

Turning to `O=C(NNS(=O)(=O)Cc1ccccc1)c1ccc([N+](=O)[O-])cc1`, the inhibition is -3.19%.

As for `CN(CCOc1ccccc1)Cc1nc2cc(Cl)ccc2c(=O)[nH]1`, the inhibition is -1.91%.

Turning to `COc1ccc(OC)c(NC(=O)CCN2CCC(C)CC2)c1`, the inhibition was 0.958%.

Turning to `Cc1ccc(CSc2nnc(SCC(=O)NN=Cc3cc(Br)ccc3F)s2)cc1`, the inhibition is -1.85%.

Consider `CCOc1ccc2nc(NC(=O)C3CC3)sc2c1`, for which the inhibition is -0.715%.

Consider `COc1ccc(-n2c(SCC(=O)NC3CCCC3)nnc2-c2ccncc2)cc1`, for which the inhibition is 7.3%.

With `COc1ccc(NC(=O)Cn2nnc(C(=O)NCCc3ccc(OC)c(OC)c3)c2N)cc1`, the inhibition was 159% (active).

For `CCc1nc2c(OCCOc3ccccc3)cccn2c1N(C)C(=O)c1ccc(OC)cc1`, the inhibition is -0.87%.

On to `CCN(CC)CCCNC(=O)c1cc(-c2cccc(Cl)c2)on1`, for which the inhibition was 63.4% (active).

As to `CC(=O)N1CCc2cc(S(=O)(=O)NCCC(=O)N3CCCC3)ccc21`, the inhibition was -3.38%.

With `Cc1nc([N+](=O)[O-])cn1CC(=O)Nc1ccc2c(c1)OCO2`, the inhibition was -1.66%.

In the case of `CN(CC(=O)Nc1ccc(F)cc1)C(=O)c1ccc(-c2ccc(Cl)cc2)o1`, the inhibition was -0.366%.

As for `CC(=O)c1cccc(-c2cnc3c(NC=O)cc(-c4ccc(N5CCN(C)CC5)cc4)cn23)c1`, the inhibition was 2.68%.

Consider `Cc1nnc(SCC(=O)NCc2cccs2)[nH]c1=O`, for which the inhibition is -1.95%.

Turning to `O=C(NCc1cccs1)C1CCN(S(=O)(=O)c2ccccc2[N+](=O)[O-])CC1`, the inhibition is -1.94%.

As to `Cc1ccc(-n2c(SCC(=O)Nc3ccc(S(=O)(=O)Nc4nccs4)cc3)nnc2-c2ccccn2)cc1`, the inhibition was 10.5%.

Consider `CCN(CC)S(=O)(=O)c1ccc(N2CCOCC2)c(NC(=O)C(C)Oc2ccc(F)cc2)c1` (configuration not stated), for which the inhibition is -1.83%.

`O=C(CSc1nc2sc3c(c2c(=O)n1-c1ccccc1)CCCC3)NN=Cc1ccc(OCc2ccccc2)cc1`: the inhibition was 6.16%.

In the case of `N#Cc1ccc(CSc2ncccn2)cc1`, the inhibition is 67.5% (active).

With `CN(C)CCNC(=O)c1ccc(-c2cn3c(-c4ccc(Oc5ccccc5)cc4)cnc3cn2)cc1`, the inhibition was 1.51%.

On to `CCN1CCN(C(=O)C2CCCN(S(=O)(=O)c3ccc(OC)c(OC)c3)C2)CC1` (configuration not stated), for which the inhibition was -0.758%.

On to `CC(=O)Nc1ccc(-c2ccnc3c2CC(C(=O)NC(C)C)O3)cc1` (configuration not stated), for which the inhibition was -0.999%.

Regarding `N#Cc1ccc(CSc2nnc(-c3ccccn3)n2-c2ccc(Cl)cc2)cc1`, the inhibition was 3.24%.
